Compounds without any hit were thinned out: in the full panel of roughly 83,000, 20% have a hit.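 Interpretation: 100, growth as untreated; towards 0, rising growth inhibition; 0, no net growth; 0 to -100, cell death. Compounds scoring below 10 were considered active.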 A number with no mark means an inactive call. Calls of active or inactive are those of the source.
How the values were obtained:
Experiment in all cases: NCI-60 one-dose screen, 48 h (100 = growth as untreated, 0 = no growth, -100 = all killed)
Conditions in all cases: 10 µM
SN12C renal = system: SN12C renal
UO-31 renal = system: UO-31 renal
TK-10 renal = system: TK-10 renal
ACHN renal = system: ACHN renal
CAKI-1 renal = system: CAKI-1 renal
A498 renal = system: A498 renal
CCRF-CEM leukemia = system: CCRF-CEM leukemia
MOLT-4 leukemia = system: MOLT-4 leukemia
SR leukemia = system: SR leukemia
RPMI-8226 leukemia = system: RPMI-8226 leukemia
OVCAR-8 ovarian = system: OVCAR-8 ovarian
OVCAR-5 ovarian = system: OVCAR-5 ovarian
OVCAR-4 ovarian = system: OVCAR-4 ovarian
SK-OV-3 ovarian = system: SK-OV-3 ovarian
IGROV1 ovarian = system: IGROV1 ovarian
OVCAR-3 ovarian = system: OVCAR-3 ovarian
HS 578T breast = system: HS 578T breast
NCI/ADR-RES ovarian = system: NCI/ADR-RES ovarian
T-47D breast = system: T-47D breast

Row | SMILES | growth (SN12C renal) [%] | growth (UO-31 renal) | growth (TK-10 renal) | growth (ACHN renal) [%] | growth (CAKI-1 renal) | growth (A498 renal) | growth (CCRF-CEM leukemia) [%] | growth (MOLT-4 leukemia) | growth (SR leukemia) [%] | growth (RPMI-8226 leukemia) | growth (OVCAR-8 ovarian) | growth (OVCAR-5 ovarian) [%] | growth (OVCAR-4 ovarian) | growth (SK-OV-3 ovarian) | growth (IGROV1 ovarian) | growth (OVCAR-3 ovarian) | growth (HS 578T breast) | growth (NCI/ADR-RES ovarian) [%] | growth (T-47D breast)
1 | O=c1cc(-c2ccccc2)[nH]n1-c1nc2ccccc2[nH]1 | 49.5 | 38.4% | 63.1% | 37.2 | 45.9% | 1.96% (active) | 11.9 | -18.6% (active) | 39.3 | 40.2% | 35% | 98.6 | 25.3% | 75.7% | 38.9% | 60.9% | 69.5% | 29.1 | 62%
2 | Cc1nc2c(c(=O)[nH]1)OCN(Cc1ccccc1)C2 | 104 | 79.3% | 119% | 104 | 103% | 75.5% | 90.5 | 95.9% | 93.6 | 101% | 99.1% | 109 | 96.1% | 93.7% | 100% | 103% | 109% | 107 | 97.8%
3 | c1ccc2c(-c3nc(N4CCOCC4)c4c5c(sc4n3)CCCCCC5)cccc2c1 | 99.5 | 101% | 116% | 100 | 99.2% | 102% | 96.9 | 97.2% | 94.8 | 112% | 101% | 103 | 106% | 111% | 112% | – | 104% | 109 | 95%
4 | Cc1ccc(C)c(C(O)(c2cc(C)ccc2C)C2(O)CCCCC2)c1 | 96.8 | 87.7% | 89.8% | 89 | 80.5% | 94.5% | 94.3 | 71.5% | 85.1 | 89.7% | 97.5% | 97.9 | 93% | 90.9% | 104% | 93.6% | 94.1% | 94.8 | 72.5%
5 | COc1ccc(/C=C/C(C)=N/OCC(=O)O)cc1 | 105 | 95.9% | 87.5% | 106 | 106% | 72.8% | 95.7 | 86.8% | 93.4 | 102% | 105% | 109 | 106% | 101% | 106% | 113% | 113% | 106 | 93.5%
6 | Cc1ccc(S(=O)(=O)OCCN(CCOS(=O)(=O)c2ccc(C)cc2)c2c[nH]c(=O)[nH]c2=O)cc1 | 97.4 | 82.8% | 112% | 99 | 97.5% | 117% | 101 | 104% | 104 | 100% | 103% | 102 | 97.9% | 100% | 112% | 120% | 140% | 112 | 100%
7 | CCOC1(OCC)OC(c2ccccc2)=C(C#N)C(/C=C\c2ccccc2)C1(OCC)OCC (centres undefined) | 81.3 | 74% | 97.1% | 83.5 | 84.8% | 83.7% | 79.1 | 81.7% | 52.8 | 44.5% | 86.5% | 103 | 79.6% | 94.8% | 85.6% | 71.8% | 95.1% | – | 67.5%
8 | Fc1ccc2nc(-c3nc(-c4ccccc4)n4ccccc34)[nH]c2c1 | 16.9 | -32.9% (active) | -30.2% (active) | 10.1 | -0.279% (active) | -16.8% (active) | 53.3 | 39.8% | 38 | -25.9% (active) | -58.7% (active) | 55.9 | -71.2% (active) | -43.2% (active) | 1.27% (active) | 0.252% (active) | -5.1% (active) | – | -0.867% (active)

Source: PubChem BioAssay (NCI)
